Growth data for 10 molecules are collected here from PubChem BioAssay (NCI).

Each structure is given as a SMILES string. This is part of a sample that, as a whole, favours compounds with a hit. Of some 83,000 tested, about 20% had one in any assay.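 Percent growth is the endpoint: 0 to 100 indicates growth inhibition (40 means 60% inhibition), 0 means no net growth, and negative values indicate cell death.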 A number with no mark means an inactive call. Active and inactive are the calls of the source. How the source made its calls: active means growth percent below 10; inactive means the rest.

What all share (test): NCI-60 one-dose screen, 48 h (100 = growth as untreated, 0 = no growth, -100 = all killed)
One assay relates to HCT-15 colon. The following applies: 10 µM unless noted.
For the next assay, the system named is HT29 colon. The following applies: 10 µM unless noted.
The next assay has as its system SNB-75 CNS. The following applies: 10 µM unless noted.
The next assay relates to SNB-19 CNS. The following applies: 10 µM unless noted.
In another assay the test system is SK-MEL-5 melanoma. The following applies: 10 µM unless noted.
For a further assay, the system named is UACC-62 melanoma. The following applies: 10 µM unless noted.
The test system of the next assay is SK-MEL-28 melanoma. The following applies: 10 µM unless noted.
For the next assay, the system named is SK-MEL-2 melanoma. The following applies: 10 µM unless noted.
The next assay deals with EKVX NSCLC. The following applies: 10 µM unless noted.
The test system of another assay is SN12C renal. The following applies: 10 µM unless noted.
The test system of a further assay is UO-31 renal. The following applies: 10 µM unless noted.
The next assay deals with TK-10 renal. The following applies: 10 µM unless noted.
The test system of the next assay is ACHN renal. The following applies: 10 µM unless noted.
In the next assay the test system is CAKI-1 renal. The following applies: 10 µM unless noted.
The subject of the next assay is A498 renal. The following applies: 10 µM unless noted.
Another assay has as its system CCRF-CEM leukemia. The following applies: 10 µM unless noted.
In another assay the test system is MOLT-4 leukemia. The following applies: 10 µM unless noted.
For a further assay, the system named is PC-3 prostate. The following applies: 10 µM unless noted.
The subject of another assay is LOX IMVI melanoma. The following applies: 10 µM.
A further assay has as its system U251 CNS. The following applies: 10 µM unless noted.

In the case of `Cc1ccccc1NC(=O)Oc1ccc(Cl)cc1C(=O)c1ccccc1`, the growth is 94.1% in the assay on HCT-15 colon; 100% in the assay on HT29 colon; 77.7% in the assay with SNB-75 CNS; 96% with SNB-19 CNS; 97.3% in the assay with SK-MEL-5 melanoma; 85.4% in the assay with UACC-62 melanoma. The growth in the assay on SK-MEL-28 melanoma is 106%; with SK-MEL-2 melanoma it was 92.6%; in the assay with EKVX NSCLC it was 96.8%; in the assay with SN12C renal it was 88.2%; in the assay with UO-31 renal, 49.1%; in the assay with TK-10 renal it was 113%. In addition, the growth with ACHN renal is 88.1%; in the assay with CAKI-1 renal, 91.7%; in the assay with A498 renal, 107%; in the assay on CCRF-CEM leukemia, 96.5%; in the assay with MOLT-4 leukemia, 86.3%.

For `Cn1c(=O)[nH]c2ccccc2c1=O`, the growth was 101% in the assay with HCT-15 colon; 98.4% in the assay with HT29 colon; 91% in the assay with SNB-75 CNS; 94.3% with SNB-19 CNS; 130% with PC-3 prostate; 101% with SK-MEL-5 melanoma. The growth in the assay with UACC-62 melanoma was 102%; in the assay on SK-MEL-28 melanoma, 117%; with SK-MEL-2 melanoma, 111%; with EKVX NSCLC it was 71.6%; with SN12C renal it was 96.4%; in the assay on UO-31 renal it was 95.5%. The growth with TK-10 renal is 94.3%; in the assay with ACHN renal it was 105%; with CAKI-1 renal, 85.3%; in the assay on A498 renal, 129%; with CCRF-CEM leukemia, 108%; in the assay on MOLT-4 leukemia, 122%.

As for `CCC(=O)Oc1c(C)cc(O)c2ccccc12`, the growth in the assay with HCT-15 colon was 91.1%; with HT29 colon, 106%; in the assay on SNB-75 CNS it was 86.4%; with SNB-19 CNS, 108%; in the assay on PC-3 prostate, 59%; with SK-MEL-5 melanoma it was 82%. Also, the growth was 67.3% in the assay with UACC-62 melanoma; 75% with LOX IMVI melanoma; 119% in the assay with SK-MEL-28 melanoma; 90.4% in the assay on SK-MEL-2 melanoma; 97% with EKVX NSCLC; 93.3% in the assay with SN12C renal. Further, the growth in the assay with UO-31 renal was 51.8%; in the assay on TK-10 renal it was 132%; in the assay on CAKI-1 renal, 95.1%; in the assay on A498 renal, 101%; with MOLT-4 leukemia, 64%.

As to `Cc1cccnc1NC1OC(=O)c2ccccc21` (centres undefined), the growth in the assay with HCT-15 colon was 96.7%; with HT29 colon, 104%; in the assay with SNB-75 CNS, 96.5%; with SNB-19 CNS, 101%; in the assay on PC-3 prostate it was 114%; in the assay with SK-MEL-5 melanoma, 105%. Also, the growth in the assay on UACC-62 melanoma was 96.6%; in the assay on LOX IMVI melanoma it was 94.9%; in the assay on SK-MEL-28 melanoma, 112%; with SN12C renal, 105%; in the assay with UO-31 renal, 85.8%; with TK-10 renal, 97%. In addition, the growth in the assay with ACHN renal was 103%; in the assay with CAKI-1 renal, 99.5%; with A498 renal, 94.7%; in the assay on CCRF-CEM leukemia, 104%; in the assay on MOLT-4 leukemia, 99.3%.

Turning to `CS(=O)CC(=N\O)/C(CS(C)=O)=N\O` (centres undefined), the growth is 99% in the assay with HCT-15 colon; 99.9% in the assay on HT29 colon; 96.5% in the assay on SNB-75 CNS; 101% with SNB-19 CNS; 104% in the assay with PC-3 prostate; 103% in the assay with SK-MEL-5 melanoma. Moreover, the growth was 93.8% with UACC-62 melanoma; 107% in the assay with SK-MEL-28 melanoma; 102% in the assay on SK-MEL-2 melanoma; 99.1% in the assay with EKVX NSCLC; 97.6% in the assay with SN12C renal; 85.3% in the assay on UO-31 renal. For the same molecule, the growth in the assay with TK-10 renal is 106%; in the assay on ACHN renal it was 107%; in the assay on A498 renal, 111%; in the assay with CCRF-CEM leukemia, 101%; in the assay on MOLT-4 leukemia, 105%.

For the molecule `Nc1ccn(C2OC(CO)C(O)C2F)c(=O)n1` (centres undefined), the growth in the assay on HCT-15 colon was 95.8%; with HT29 colon it was 79%; with SNB-75 CNS, 79.5%; with SNB-19 CNS it was 90.5%; in the assay on SK-MEL-5 melanoma, 92.5%; with UACC-62 melanoma, 77.7%. Further, the growth in the assay on LOX IMVI melanoma is 79.6%; in the assay on SK-MEL-28 melanoma, 60.5%; in the assay with SK-MEL-2 melanoma, 90.1%; in the assay on EKVX NSCLC it was 96.4%; in the assay with SN12C renal, 78.8%; in the assay on UO-31 renal, 76.8%. The growth in the assay on TK-10 renal is 92.5%; in the assay with ACHN renal, 62.1%; in the assay on CAKI-1 renal, 69.8%; in the assay with A498 renal, 88.5%; in the assay on CCRF-CEM leukemia, 19.1%; with MOLT-4 leukemia, -15.5% (active).

Turning to `Cc1cccc(C)c1NC(=S)/N=C\c1c(O)[nH]c(=O)[nH]c1=O`, the growth is 107% with HCT-15 colon; 95.7% in the assay with HT29 colon; 103% in the assay on SNB-19 CNS; 96.8% with U251 CNS; 96% in the assay with PC-3 prostate; 96.3% with SK-MEL-5 melanoma. In addition, the growth in the assay on UACC-62 melanoma was 90.9%; in the assay on LOX IMVI melanoma it was 98.2%; in the assay with SK-MEL-28 melanoma, 111%; in the assay on SK-MEL-2 melanoma it was 103%; in the assay with EKVX NSCLC, 77.3%; in the assay on SN12C renal it was 98.5%. The growth was 89.5% in the assay on UO-31 renal; 106% with TK-10 renal; 102% in the assay with ACHN renal; 96.5% in the assay with CAKI-1 renal; 103% in the assay on A498 renal; 98.9% in the assay on CCRF-CEM leukemia.

With `Nc1ccc(F)cc1F`, the growth in the assay on HCT-15 colon is 108%; in the assay with HT29 colon, 106%; in the assay with SNB-75 CNS it was 97.1%; with SNB-19 CNS it was 109%; with PC-3 prostate, 89.1%; in the assay on UACC-62 melanoma, 100%. Further, the growth in the assay with LOX IMVI melanoma is 102%; in the assay with SK-MEL-28 melanoma, 92.7%; with SK-MEL-2 melanoma, 101%; with EKVX NSCLC it was 105%; in the assay on SN12C renal, 100%; with UO-31 renal, 98.4%. Moreover, the growth is 106% in the assay with TK-10 renal; 102% in the assay on ACHN renal; 94.7% in the assay on CAKI-1 renal; 107% in the assay on A498 renal; 102% with CCRF-CEM leukemia; 107% in the assay on MOLT-4 leukemia.

Take `S=c1nc(-c2ccccn2)c(-c2ccccn2)n[nH]1`: the growth was 100% with HCT-15 colon; 103% in the assay with HT29 colon; 107% in the assay with SNB-75 CNS; 112% in the assay on SNB-19 CNS; 97.7% with PC-3 prostate; 108% with SK-MEL-5 melanoma. Besides, the growth in the assay with UACC-62 melanoma is 116%; in the assay on LOX IMVI melanoma, 95.9%; in the assay on SK-MEL-28 melanoma it was 114%; in the assay on SN12C renal, 118%; with UO-31 renal it was 81.1%; in the assay with TK-10 renal, 98.6%. For the same molecule, the growth with CAKI-1 renal was 110%; in the assay on A498 renal it was 119%; in the assay on CCRF-CEM leukemia it was 97.2%; in the assay with MOLT-4 leukemia, 87.7%.

For `CCOC(=O)c1ccc(Nc2sc(C(=O)c3ccc(Br)cc3)c(N)c2C#N)cc1`, the growth is 27% in the assay with HCT-15 colon; 2.05% (active) in the assay with HT29 colon; -18.6% (active) in the assay on SNB-75 CNS; 62.5% in the assay with SNB-19 CNS; 17.5% with PC-3 prostate; 12.6% in the assay on SK-MEL-5 melanoma. Further, the growth is 36.7% in the assay on UACC-62 melanoma; 38.8% in the assay on LOX IMVI melanoma; 36.3% in the assay on SK-MEL-28 melanoma; 21.7% with SK-MEL-2 melanoma; 43.9% with SN12C renal; 25.6% in the assay with UO-31 renal. For the same molecule, the growth is 42.4% in the assay on TK-10 renal; 44% in the assay with ACHN renal; 10.7% in the assay on CAKI-1 renal; -8.46% (active) in the assay on A498 renal; 12.8% in the assay on CCRF-CEM leukemia; 33.5% in the assay with MOLT-4 leukemia.
